# Test results from PubChem BioAssay (NCATS).
# Inconclusive results are not listed. Calls of active or inactive are those of the source. Calls follow the shape of the dose curve; as a rule, active = well fitted activation curve with a large enough effect; inconclusive = small, poorly fitted or top-dose-only effect; inactive = flat fitted curve, though single readings scatter.
# Test: Cellular Toxicity (caspase-3) Jurkat (AID 655);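 also: cells exposed to compound for 16 h at 37 °C before reading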
# Settings: Jurkat caspase-3 activation, luminescence; caspase-3 activation: at 92.2 µM (top of the series), DMSO = 0%, tamoxifen = 100%
# Description: NIH Chemical Genomics Center [NCGC]
# NIH Molecular Libraries Screening Centers Network [MLSCN]
# National Institutes of Environmental Health Sciences [NIEHS]
# National Toxicology Program [NTP]
# We have developed a 1536-well cell-based assay for quantitative high throughput screening (qHTS) against a number of cell lines to determine in vitro caspase 3/7 of small molecules. This particular assay uses the Jurkat cell line which is derived from human T cell leukemia.
# NCGC Assay Protocol Summary:
# The Caspase-Glo 3/7 assay (Promega) is a homogeneous method to measure caspase-3 and caspase-7 activities in cultured cells. The quantitation of caspase 3/7 activity is based on the cleavage of a peptide-aminoluciferin substrate. After caspase cleaves the substrate the free aminoluciferin is liberated and serves as the substrate of luciferase, which generates the light. The luminescent signal is proportional to amount of caspase 3/7 activity present.
# Using the Caspase-Glo 3/7 assay, the amount of caspase 3/7 activity was measured in the Jurkat cell line with complete culture medium following compound treatment for 16 hours. The assay was performed in opaque white 1536-well plates. In the screen, tamoxifen and doxorubicin were used as positive controls. Library compounds were measured for their ability to cause the activation of caspase 3/7 in the cell line, as reflected by an increase in luminescence signal, in a concentration-dependent manner. Data were normalized to the controls for basal activity (DMSO only) and 100% stimulation (100 uM tamoxifen). AC50 values were determined from concentration-response data modeled with the standard Hill equation.
# qHTS protocol for caspase 3/7 assay in Jurkat cells
# [Step] [Parameter] [Value] [Description]
# 1. Reagent; 5 uL; 5000 Jurkat cells/well
# 3. Controls; 23 nL; Tamoxifen 0.23 uM to 100 uM & Doxorubicin 7.0 pM to 100 uM
# 4. Time; 16 hr; 37 °C incubation
# 5. Reagent; 5 uL; Caspase-Glo 3/7 reagent
# 6. Time; 20 min; Room Temperature
# 7. Detection; Luminescence; Viewlux plate reader
# Keywords: caspase 3/7, apoptosis, Jurkat cell line, luminescence, NTPHTS, NTPHTS_NCGC, NIEHS, EPA, DSSTox, MLSMR, MLSCN, NIH Roadmap, qHTS, NCGC
row,Structure (SMILES),caspase-3 activation
1,Oc1ccc(Cl)c(Cl)c1Cl,0.688% (inactive)
2,Oc1cc(Cl)c(Cl)c(Cl)c1,14.2% (inactive)
3,CCCCCC[N+](=O)[O-],0.0633% (inactive)
4,O=[N+]([O-])c1ccccc1O,1.37% (inactive)
5,CCSC(=O)N1CCCCCC1,0.302% (inactive)
6,Cc1ccc2c(C)cccc2c1,-1.07% (inactive)
7,ClCCOCCCl,-0.264% (inactive)
8,CCCCCOC(=O)c1ccccc1C(=O)OCCCCC,0.132% (inactive)
9,Clc1ccccc1,1.44% (inactive)
10,c1ccc(NNc2ccccc2)cc1,0.504% (inactive)
11,Cc1cnc[nH]1,1.79% (inactive)
12,CC(C)(Cl)Cl,-0.572% (inactive)
13,ClCC(Cl)CCl,1.95% (inactive)
14,NNC(N)=S,0.589% (inactive)
15,CC(C)(OOC(C)(C)c1ccccc1)c1ccccc1,-0.0747% (inactive)
16,CCCCOC(C)=O,1.84% (inactive)
17,ClC(Br)Br,0.0387% (inactive)
18,Cc1coc2c1CCC(C)C2 (stereo not given),0.203% (inactive)
19,Cc1cc(N=Nc2ccccc2C)ccc1N,2.76% (inactive)
20,C=CCBr,-0.133% (inactive)

row,Structure (SMILES),caspase-3 activation
1,CC(=O)NNc1ccccc1,1.53% (inactive)
2,CC(C)OC(=O)Cc1ccccc1,-1.43% (inactive)
3,C=C(Cl)CSC(=S)N(CC)CC,1.37% (inactive)
4,Cc1cc(Cl)ccc1O,4.09% (inactive)
5,CC12CC1(C)C(=O)N(c1cc(Cl)cc(Cl)c1)C2=O (stereo not given),-1.16% (inactive)
6,C/C=C/CC#N,0.734% (inactive)
7,CCCCC(=O)Cl,1.28% (inactive)
8,N#CCc1ccccc1,-0.89% (inactive)
9,ClCCOCOCCCl,-0.171% (inactive)
10,C=CCOCC1CO1 (stereo not given),-0.0286% (inactive)
11,Clc1cc(Cl)c(Cl)c(Cl)c1,0.108% (inactive)
12,COc1ccccc1N,5.87% (inactive)
13,Nc1cccc(Cl)c1,11.8% (inactive)
14,Nc1ccc(-c2ccccc2)cc1,2.52% (inactive)
15,CCC(Cl)[N+](=O)[O-] (stereo not given),1.33% (inactive)
16,Nc1c(Cl)cc([N+](=O)[O-])cc1Cl,3.21% (inactive)
17,CC(C)(C)C(O)(CCc1ccc(Cl)cc1)Cn1cncn1 (stereo not given),2.58% (inactive)
18,Oc1cc(Cl)cc(Cl)c1,-0.202% (inactive)
19,N#CC(O)c1ccccc1 (stereo not given),2.09% (inactive)
20,Nc1ccc([N+](=O)[O-])cc1N,17.7% (inactive)
